Assay results as given in PubChem BioAssay (EPA / NIEHS).
Results filed as inconclusive are left out. Calls of active or inactive are those of the source. Rule for the calls, unless noted: active = hit-call score of the fitted dose curve at least 0.9, where 1 is the maximum; inactive = score below 0.9.

Test system: not listed separately
Experiment: ATG_TGFb_CIS: Attagene CIS-FACTORIAL HepG2 Assay for human Transforming Growth Factor (TGF) (AID 2282967)
Conditions: HepG2 Attagene CIS TGFb reporter, mRNA transcription; actives raise or lower the signal
Summary of the method: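 Multiplexed cis-reporter HepG2 system, 24 h treatment; mRNA induction read by fluorescence after RT-PCR and CE; DMSO negative control, bidirectional curve fitting.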

Row | Structure (SMILES) | outcome
1 | CC(C)=CC1C(C(=O)OCN2C(=O)C3=C(CCCC3)C2=O)C1(C)C (configuration not stated) | inactive
2 | CN(C)NC(=O)CCC(=O)O | inactive
3 | CCC(=NOC/C=C/Cl)C1=C(O)CC(C2CCOCC2)CC1=O (configuration not stated) | inactive
4 | CC1=NNC(=O)N(/N=C/c2cccnc2)C1 | inactive
5 | CCOC(=O)CC(SP(=O)(OC)OC)C(=O)OCC (configuration not stated) | inactive
6 | CCCCOC(=O)c1ccccc1C(=O)O | inactive
7 | CCCOCC(=Nc1ccc(Cl)cc1C(F)(F)F)n1ccnc1 | inactive
8 | CN(C)[C@@H]1C(=O)C(C(N)=O)=C(O)[C@@]2(O)C(=O)C3=C(O)c4c(O)cccc4[C@@](C)(O)[C@H]3[C@H](O)[C@@H]12 | inactive
9 | CC(Oc1cccc(Cl)c1)C(=O)O (configuration not stated) | inactive
10 | COc1ccc(C(=CC(=O)N2CCOCC2)c2ccc(Cl)cc2)cc1OC | inactive
11 | Cc1nn(-c2cc(NS(C)(=O)=O)c(Cl)cc2Cl)c(=O)n1C(F)F | inactive
12 | CCOC(=O)COc1cc(-c2nn(C)c(OC(F)F)c2Cl)c(F)cc1Cl | inactive
13 | CC(=NC#N)N(C)Cc1ccc(Cl)nc1 | inactive

Test system: not listed separately
Experiment: ATG_VDRE_CIS: Attagene CIS-FACTORIAL HepG2 Assay for human Vitamin D Receptor Element (VDRE) (AID 2282968)
Conditions: HepG2 VDRE cis-reporter transcription, actives raise or lower the signal
Summary of the method: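 Transfected HepG2 reporter cells, chemical treatment 24 h. RNA isolated, cDNA amplified with reporter-specific primers, products analysed by capillary electrophoresis. Endpoint fitted in both directions versus DMSO.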

Row | Structure (SMILES) | outcome | AC50
14 | COP(=O)(OC)OC(Br)C(Cl)(Cl)Br (configuration not stated) | inactive | 
15 | CN(C)C(=O)Nc1cccc(C(F)(F)F)c1 | inactive | 
16 | S=C1NCCN1 | inactive | 
17 | CNC(=O)ON=C(C)SC | inactive | 
18 | O=c1ccc(=O)[nH][nH]1 | inactive | 
19 | CSC1=N[C@@](C)(c2ccccc2)C(=O)N1Nc1ccccc1 |  | 24.3 µM (active)
20 | CN1COCN(Cc2cnc(Cl)s2)C1=N[N+](=O)[O-] | inactive | 
21 | C[Si](Cn1cncn1)(c1ccc(F)cc1)c1ccc(F)cc1 |  | 27.6 µM (active)
22 | CC(C1CC1)C(O)(Cn1cncn1)c1ccc(Cl)cc1 (configuration not stated) | inactive | 
23 | C[N+]1(C)CCCCC1 | inactive | 
24 | FC(F)C(F)(F)OCC(Cn1cncn1)c1ccc(Cl)cc1Cl (configuration not stated) |  | 37.3 µM (active)
25 | CSc1nnc(C(C)(C)C)c(=O)n1N | inactive | 
26 | COc1cccc(C(=O)NN(C(=O)c2cc(C)cc(C)c2)C(C)(C)C)c1C |  | 1.94 µM (active)
27 | CC(C)=CC1C(C(=O)OCN2C(=O)C3=C(CCCC3)C2=O)C1(C)C (configuration not stated) |  | 31.7 µM (active)
28 | CN(C)NC(=O)CCC(=O)O | inactive | 
29 | CCC(=NOC/C=C/Cl)C1=C(O)CC(C2CCOCC2)CC1=O (configuration not stated) | inactive | 
30 | CC1=NNC(=O)N(/N=C/c2cccnc2)C1 | inactive | 
31 | CCCOCC(=Nc1ccc(Cl)cc1C(F)(F)F)n1ccnc1 | inactive | 
32 | CC(Oc1cccc(Cl)c1)C(=O)O (configuration not stated) | inactive | 
33 | COc1ccc(C(=CC(=O)N2CCOCC2)c2ccc(Cl)cc2)cc1OC |  | 11.4 µM (active)
34 | Cc1nn(-c2cc(NS(C)(=O)=O)c(Cl)cc2Cl)c(=O)n1C(F)F |  | 30.8 µM (active)
35 | CCOC(=O)COc1cc(-c2nn(C)c(OC(F)F)c2Cl)c(F)cc1Cl | inactive | 
36 | CC(=NC#N)N(C)Cc1ccc(Cl)nc1 | inactive | 

Target: Nuclear receptor subfamily 1 group I member 3 (Homo sapiens) (UniProt Q14994)
Sequence (Q14994 whole entry, looked up): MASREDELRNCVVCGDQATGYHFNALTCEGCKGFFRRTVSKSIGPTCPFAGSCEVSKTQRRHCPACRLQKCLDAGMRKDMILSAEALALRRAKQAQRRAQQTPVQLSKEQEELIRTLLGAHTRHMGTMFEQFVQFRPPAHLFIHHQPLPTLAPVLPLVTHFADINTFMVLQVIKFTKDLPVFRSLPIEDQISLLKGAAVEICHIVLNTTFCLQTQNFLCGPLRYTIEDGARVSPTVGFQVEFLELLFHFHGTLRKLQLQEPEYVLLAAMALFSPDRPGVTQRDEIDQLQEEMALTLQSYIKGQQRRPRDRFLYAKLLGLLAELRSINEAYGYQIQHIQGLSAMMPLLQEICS
Experiment: ATG_CAR_TRANS: Attagene TRANS-FACTORIAL HepG2 Assay for human Constitutive Androstane Receptor (CAR) (AID 2282969; active = hit-call score of the fitted dose curve at least 0.9, where 1 is the maximum;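 note: activators raise reporter mRNA above DMSO so AC50 marks induction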)
Conditions: HepG2 Attagene TRANS-FACTORIAL CAR reporter
Summary of the method: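 Steps: transient transfection of HepG2 with multiple GAL4-UAS reporter units; 24 h compound incubation; RNA isolation, RT-PCR, 6-FAM primer extension, HpaI digest; capillary electrophoresis. Gain-of-signal relative to DMSO negative control.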

Row | Structure (SMILES) | outcome
37 | C=C(C)[C@H]1Cc2c(ccc3c2O[C@@H]2COc4cc(OC)c(OC)cc4[C@@H]2C3=O)O1 | inactive
38 | CCOP(=S)(OCC)Oc1ccc2c(C)c(Cl)c(=O)oc2c1 | inactive
39 | CC(C)[C@H](C(=O)O[C@H](C#N)c1cccc(Oc2ccccc2)c1)c1ccc(Cl)cc1 | inactive
40 | CCOP(=S)(OCC)SCCSCC | inactive
41 | CCOP(=S)(OCC)Oc1cc(C)nc(C(C)C)n1 | inactive
42 | CCOP(=S)(OCC)Oc1ccc([N+](=O)[O-])cc1 | inactive
43 | CCNc1nc(Cl)nc(NC(C)(C)C#N)n1 | inactive
44 | CCOC(=O)CC(SP(=O)(OC)OC)C(=O)OCC (configuration not stated) | inactive
45 | CCCCOC(=O)c1ccccc1C(=O)O | inactive

Target: Steroid hormone receptor ERR1 (Homo sapiens) (UniProt P11474)
Sequence (P11474 whole entry, looked up): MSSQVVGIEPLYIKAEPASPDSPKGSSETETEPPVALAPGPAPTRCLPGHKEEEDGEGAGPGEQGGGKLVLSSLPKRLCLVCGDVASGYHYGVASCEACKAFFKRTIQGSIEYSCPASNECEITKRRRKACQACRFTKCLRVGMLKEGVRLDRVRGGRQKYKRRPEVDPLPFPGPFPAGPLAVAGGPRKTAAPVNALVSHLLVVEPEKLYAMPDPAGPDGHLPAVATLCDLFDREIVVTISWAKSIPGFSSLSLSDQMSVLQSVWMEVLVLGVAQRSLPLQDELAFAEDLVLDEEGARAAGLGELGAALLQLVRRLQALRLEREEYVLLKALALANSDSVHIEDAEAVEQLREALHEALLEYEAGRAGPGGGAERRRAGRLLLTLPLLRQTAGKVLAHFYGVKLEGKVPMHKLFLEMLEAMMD
Experiment: ATG_ERRa_TRANS: Attagene TRANS-FACTORIAL HepG2 Assay for human Estrogen-Related Receptor alpha (ERRa) (AID 2282971; active = hit-call score of the fitted dose curve at least 0.9, where 1 is the maximum)
Conditions: HepG2 Attagene TRANS reporter, ERRa transactivation
Summary of the method: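 HepG2 cells transiently transfected with multiplexed GAL4-UAS reporter units reading chimeric ERRa-Gal4 activity; 24 h compound exposure. Reporter mRNA measured by RT-PCR, 6-FAM labelling, HpaI digest and capillary electrophoresis; gain of signal fitted versus DMSO baseline.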

Row | Structure (SMILES) | outcome
46 | C=C(C)[C@H]1Cc2c(ccc3c2O[C@@H]2COc4cc(OC)c(OC)cc4[C@@H]2C3=O)O1 | inactive
47 | O=c1ccc(=O)[nH][nH]1 | inactive
48 | CCOP(=S)(OCC)Oc1ccc2c(C)c(Cl)c(=O)oc2c1 | inactive
49 | O=C(O)c1cc(Oc2ccc(C(F)(F)F)cc2Cl)ccc1[N+](=O)[O-] | inactive
50 | Nc1nc(N)nc(NC2CC2)n1 | inactive
51 | COc1cccc(C(=O)NN(C(=O)c2cc(C)cc(C)c2)C(C)(C)C)c1C | inactive
52 | CN(C)NC(=O)CCC(=O)O | inactive
53 | CCC(=NOC/C=C/Cl)C1=C(O)CC(C2CCOCC2)CC1=O (configuration not stated) | inactive
54 | COc1ccc(C(=CC(=O)N2CCOCC2)c2ccc(Cl)cc2)cc1OC | inactive
55 | Cc1nn(-c2cc(NS(C)(=O)=O)c(Cl)cc2Cl)c(=O)n1C(F)F | inactive
56 | CCOC(=O)COc1cc(-c2nn(C)c(OC(F)F)c2Cl)c(F)cc1Cl | inactive

Target: X-box-binding protein 1 (Homo sapiens) (UniProt P17861)
Sequence (P17861 whole entry, looked up): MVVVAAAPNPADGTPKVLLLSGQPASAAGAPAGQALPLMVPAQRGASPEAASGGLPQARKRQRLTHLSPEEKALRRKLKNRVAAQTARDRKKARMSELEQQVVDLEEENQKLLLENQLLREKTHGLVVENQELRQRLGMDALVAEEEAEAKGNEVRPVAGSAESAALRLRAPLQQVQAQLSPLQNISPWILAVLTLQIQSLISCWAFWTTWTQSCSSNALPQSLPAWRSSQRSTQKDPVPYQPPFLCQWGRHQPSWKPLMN
Experiment: ATG_Xbp1_CIS: Attagene CIS-FACTORIAL HepG2 Assay for human X-box Binding Protein 1 (XBP1) (AID 2282972)
Conditions: HepG2 XBP1 cis-element reporter, Attagene multiplex; actives raise or lower the signal
Summary of the method: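 Multiplexed cis-reporter readout in transfected HepG2 liver cells. Exposure lasted 24 hours. Activity in either direction was fitted against DMSO as negative control and baseline.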

Row | Structure (SMILES) | AC50 | outcome
57 | C=C(C)[C@H]1Cc2c(ccc3c2O[C@@H]2COc4cc(OC)c(OC)cc4[C@@H]2C3=O)O1 | 0.0204 µM (active) | 
58 | COP(=O)(OC)OC(Br)C(Cl)(Cl)Br (configuration not stated) |  | inactive
59 | CN(C)C(=O)Nc1cccc(C(F)(F)F)c1 |  | inactive
60 | S=C1NCCN1 |  | inactive
61 | CNC(=O)ON=C(C)SC |  | inactive
62 | O=c1ccc(=O)[nH][nH]1 |  | inactive
63 | CCOP(=S)(OCC)Oc1ccc2c(C)c(Cl)c(=O)oc2c1 |  | inactive
64 | CSC1=N[C@@](C)(c2ccccc2)C(=O)N1Nc1ccccc1 |  | inactive
65 | CN1COCN(Cc2cnc(Cl)s2)C1=N[N+](=O)[O-] |  | inactive
66 | C[Si](Cn1cncn1)(c1ccc(F)cc1)c1ccc(F)cc1 |  | inactive
67 | CC(C)[C@H](C(=O)O[C@H](C#N)c1cccc(Oc2ccccc2)c1)c1ccc(Cl)cc1 |  | inactive
68 | O=C(O)c1cc(Oc2ccc(C(F)(F)F)cc2Cl)ccc1[N+](=O)[O-] |  | inactive
69 | Nc1nc(N)nc(NC2CC2)n1 |  | inactive
70 | CC(C1CC1)C(O)(Cn1cncn1)c1ccc(Cl)cc1 (configuration not stated) |  | inactive
71 | CCOP(=S)(OCC)SCCSCC |  | inactive
72 | C[N+]1(C)CCCCC1 |  | inactive
73 | CCOP(=S)(OCC)Oc1cc(C)nc(C(C)C)n1 |  | inactive
74 | FC(F)C(F)(F)OCC(Cn1cncn1)c1ccc(Cl)cc1Cl (configuration not stated) | 75.8 µM (active) | 

Row | Structure (SMILES) | AC50 | outcome
75 | CSc1nnc(C(C)(C)C)c(=O)n1N |  | inactive
76 | CCOP(=S)(OCC)Oc1ccc([N+](=O)[O-])cc1 |  | inactive
77 | CCOP(=O)(OCC)Oc1cc(C)nc(C(C)C)n1 |  | inactive
78 | CCNc1nc(Cl)nc(NC(C)(C)C#N)n1 |  | inactive
79 | COc1cccc(C(=O)NN(C(=O)c2cc(C)cc(C)c2)C(C)(C)C)c1C |  | inactive
80 | CC(C)=CC1C(C(=O)OCN2C(=O)C3=C(CCCC3)C2=O)C1(C)C (configuration not stated) | 50 µM (active) | 
81 | CN(C)NC(=O)CCC(=O)O |  | inactive
82 | CCC(=NOC/C=C/Cl)C1=C(O)CC(C2CCOCC2)CC1=O (configuration not stated) |  | inactive
83 | CC1=NNC(=O)N(/N=C/c2cccnc2)C1 |  | inactive
84 | CCOC(=O)CC(SP(=O)(OC)OC)C(=O)OCC (configuration not stated) |  | inactive
85 | CCCCOC(=O)c1ccccc1C(=O)O |  | inactive
86 | CCCOCC(=Nc1ccc(Cl)cc1C(F)(F)F)n1ccnc1 |  | inactive
87 | CN(C)[C@@H]1C(=O)C(C(N)=O)=C(O)[C@@]2(O)C(=O)C3=C(O)c4c(O)cccc4[C@@](C)(O)[C@H]3[C@H](O)[C@@H]12 |  | inactive
88 | CC(Oc1cccc(Cl)c1)C(=O)O (configuration not stated) |  | inactive
89 | COc1ccc(C(=CC(=O)N2CCOCC2)c2ccc(Cl)cc2)cc1OC |  | inactive
90 | Cc1nn(-c2cc(NS(C)(=O)=O)c(Cl)cc2Cl)c(=O)n1C(F)F |  | inactive
91 | CCOC(=O)COc1cc(-c2nn(C)c(OC(F)F)c2Cl)c(F)cc1Cl |  | inactive
92 | CC(=NC#N)N(C)Cc1ccc(Cl)nc1 |  | inactive
